PI5P4Ka inh = PI5P4K alpha (human) kinase inhibition; PI5P4Kalpha enzyme, ADP-Glo luminescence, 60 min; hits give low values; max response, %; 1.2% of 330,000 active; active = max response of -50% or lower; inconclusive = between -30% and -50%; inactive = -30% or higher; also: value at the top dose of about 77 µM; % is scaled to controls: 0 for no effect and ±100 for the full control effect
Target sequence (P48426 whole entry, looked up): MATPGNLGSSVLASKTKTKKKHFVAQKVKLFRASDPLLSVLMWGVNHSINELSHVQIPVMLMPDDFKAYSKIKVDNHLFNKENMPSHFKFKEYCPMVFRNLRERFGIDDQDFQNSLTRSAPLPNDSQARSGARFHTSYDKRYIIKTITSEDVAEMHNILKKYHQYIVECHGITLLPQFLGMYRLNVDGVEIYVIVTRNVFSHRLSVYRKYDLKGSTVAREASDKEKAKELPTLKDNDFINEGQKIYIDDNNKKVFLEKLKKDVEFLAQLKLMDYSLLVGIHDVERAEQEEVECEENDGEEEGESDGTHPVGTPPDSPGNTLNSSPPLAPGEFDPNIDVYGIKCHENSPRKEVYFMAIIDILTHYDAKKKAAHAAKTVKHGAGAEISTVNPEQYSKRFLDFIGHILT
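PI5P4Kalpha ADP-Glo assay; 5 microM ATP final; 60 min RT reaction; HEPES pH 7.4/EGTA/CHAPS, 5% DMSO; controls lacking substrate or enzyme; luminescent end-point.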
D3 ag = D3 dopamine receptor (human) agonism | P35462 | D3R DiscoveRx beta-arrestin cells, luminescence, 90 min | max activation, % | 0.58% of 410,000 active | AID 652048; in the data active = max activation above about 30%; also: 0% is about no effect
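Agonist mode: compounds and dopamine controls were applied to plated cells for 90 min at 37 degrees C after an overnight attachment at 1500 cells/well. Luminescent read-out followed 30 - 60 minutes at room temperature with DiscoveRx detection reagent.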
LDHA block = inhibitors of human lactate dehydrogenase A; purified LDHA, NADH/diaphorase-resazurin fluorescence; hits give low values; activity change, % (values are at about 110 or 230 µM); 0.15% of 480,000 active; AID 1347041; in the data active = activity change below about -30%; inconclusive = mostly about -25% to -30%;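 also: plate controls were DMSO wells for no effect and wells without enzyme for full effect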
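Human LDH5 at 2 nM final in Tris HCl pH 7.4 with 0.06 mM NADH and 0.2 mM pyruvate, reacted 5 minutes at room temperature. Remaining NADH coupled via diaphorase/resazurin; resorufin fluorescence read at 0 and 20 minutes, normalized to enzyme-free and DMSO wells.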
PI4K2A inh = inhibitors of human PI4K2A | purified PI4K2A, ADP-Glo luminescence, 1 h; hits give low values | activity change, negative = inhibition, % at 76.9 µM | 0.13% of 420,000 active | AID 1346378; in the data active = activity change below about -50%; inconclusive = mostly about -30% to -49%;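 also: -100% = wells without enzyme as full effect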
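PI4K2A activity was measured by ADP-Glo luminescence: enzyme (4 ug/mL stock) and phosphatidylinositol (1.2 mM stock) in Tris pH 7.5/MgCl2/EGTA/Triton X-100 buffer were reacted with ATP (300 microM stock) for one hour at ambient temperature.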
D3 antag = blocks the human D3 dopamine receptor; 2.5% of 360,000 active; AID 652054; P35462; max response, negative = inhibition, %; D3R cells, DiscoveRx beta-arrestin luminescence, antagonist mode; hits give low values; in the data active = max response below about -50%; inconclusive = no clear call, values can overlap the other calls; also: % is scaled to controls: 0 for no effect and ±100 for the full control effect
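Cells plated overnight at 1500 cells/well, then exposed to library compounds with dopamine controls for 90 minutes at 37 degrees C. DiscoveRx reagent added for 30–60 minutes at room temperature; luminescence read, quantitative HTS format.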
The depositor's hits bear a star; u = inconclusive; x = no result given; ! = repeats disagree. This is a sample that favours compounds with a hit; in the whole collection about 3.3% have one here.

SMILES	PI5P4Ka inh	D3 ag	LDHA block	PI4K2A inh	D3 antag
O=C1c2c(O)ccc(O)c2C(=O)c2c(NCCNCCO)ccc(NCCNCCO)c21	-66*!	-15	16	u	-19
CC1(C)CC(=O)C2=C(C1)Nc1[nH]c(=S)[nH]c(=O)c1C2c1ccccc1 (configuration not stated)	-57*	-10	-6	6	4
O=C(N/N=C/c1ccco1)c1cccc(N2Cc3ccccc3C2)c1	-88*	1	5	-29	0
CCC(C)c1ccc(OC)c(-c2csc(N)n2)c1 (configuration not stated)	x	x	-6	x	x
CC(=O)SCC(=O)N=c1sc2cc(F)ccc2n1C	-6	46*	-7	8	60
O=C1NC(=S)N/C1=C/c1cccc([N+](=O)[O-])c1O	-89*	-8	-4	-6	-75*
NC(=O)NC(=O)C(Cl)c1ccccc1 (configuration not stated)	x	x	1	x	x
CC[C@@H](CCCc1ccc(OC)cc1)CCC(=O)N(c1ccccc1)c1ccccc1	x	x	x	-2	x
CC(=O)Nc1cc(OC(C)=O)c2nonc2c1OC(C)=O	x	-10	46	-53*	u
COc1ccc(/C=C2\SC(=S)N(CCC(=O)Nc3ccccc3C(=O)O)C2=O)cc1	-8	9	-10	0	65
Fc1ccc(COc2cccc(-c3nnco3)c2)cc1	x	x	2	x	x
Cc1ccc(C(=O)OCc2nc3ccsc3c(=O)[nH]2)o1	1	-4	-1	3	-4
Cc1ccccc1C(=O)c1cccn1CC(=O)NCCCN1CCc2ccccc2C1	4	-10	-6	-4	-51*
COCCn1c(NC(=S)NC(=O)C2CC2)cc(=O)[nH]c1=O	-60*	-14	6	-3	-3
O=C(/C=C/c1cccnc1)NCCC1CCCCC1	x	x	4	x	x
O=C(NC1CCCCC1)c1ccc(S(=O)(=O)N2CCCCC2)cc1	7	-1	-10	-5	14
O=C(Cc1ccccc1)Nc1ccc(N2CCN(Cc3ccccc3F)CC2)cc1	x	-3	-9	8	-52*
CC(Oc1ccc2c(-c3ccccc3)cc(=O)oc2c1)C(=O)NC1CC(C)(C)NC(C)(C)C1 (configuration not stated)	x	x	-10	x	x
COc1ccc(C(=O)Nc2oc3ccc(Cl)cc3c(=O)c2-c2ccc3c(c2)OCO3)cc1OC	x	x	-1	x	x
N#Cc1c2n(c(=O)n(CCOc3ccccc3)c1=O)CCC2	x	x	6	x	x
Cc1cc(C)cc(C(=O)Nc2ccc(Cl)c(C(F)(F)F)c2)c1	x	x	-21	x	x
CCC1CCCCN1CCCCOc1cccc(Cl)c1 (configuration not stated)	-6	-21	-23	4	-96*
Cc1nn(CCCC(=O)NCc2ccc(Cl)cc2)c(C)c1[N+](=O)[O-]	-7	-4	-8	1	-6
CSc1ccc(CN2CCC(C)(Oc3ccc(F)cc3)C2)cc1 (configuration not stated)	-2	-11	-5	0	-112*
COCCNC(=O)c1onc(CSc2ccc(F)c(F)c2)c1C(=O)O	-23	19	-9	-7	3
SMILES	PI5P4Ka inh	D3 ag	LDHA block	PI4K2A inh	D3 antag
COc1ccccc1NC(C)=[N+](C)CCNS(=O)(=O)c1ccc(Cl)cc1	u	1	-74*	-3	7
CC1CCC(C(C)C)C(OC(=O)Cn2c(-c3ccc(F)cc3)[n+](C)c3ccccc32)C1 (configuration not stated)	-10	-14	-10	-1	-72*
Cc1cccc(N2CCN(C(=O)Cn3ncc4c3-c3cc(C)ccc3OC4)CC2C)c1 (configuration not stated)	x	32*	3	-3	x
COc1ccc(N2CCN(CCCNC(=O)Cn3c(-c4cccs4)cc4ccccc43)CC2)cc1	x	32*	1	0	x
Cc1cc(O)c(C=O)c2c1C(=O)Oc1c(CO)c(O)c3c(c1O2)C(O)OC3=O (configuration not stated)	-84*	12	25	-85*	-16
CC(/C=C1\SC(=S)N(CCCC(=O)Nc2ccc(C(=O)O)c(O)c2)C1=O)=C\c1ccccc1	u	2	9	-3	14
CCOC(=O)C1=C(CCc2ccccc2)NC(=O)NC1c1cccc([N+](=O)[O-])c1 (configuration not stated)	-1	14	-5	-1	5
COCCN(C(=O)COC(=O)c1ccco1)c1c(N)n(Cc2ccccc2)c(=O)[nH]c1=O	-4	5	0	0	-4
CCN(CC)CCn1c(NC(=O)c2ccc(C)cc2)nc2ccccc21	8	-27	-1	-2	-50*
Cc1cc(C)c2nc(Nc3nc(C)cc(C)n3)nc(C)c2c1	x	x	-3	x	x
CCNC(CC)c1ccc(C)cc1 (configuration not stated)	x	x	4	x	x
Cc1ncsc1C(=O)/C=C/c1ccc(F)c(F)c1	x	x	1	x	x
CN(c1ccccc1)S(=O)(=O)c1ccc(NC(=O)c2ccc(-c3ccccc3)cc2)cc1	x	13	2	-1	19
CCCCSc1n[nH]c(=S)c2nc[nH]c12	-63*	-17	-3	-5	u
O=C(CCN1Cc2ccccc2C1)c1ccc2c(c1)OCCO2	x	-29	0	8	-52*
Cc1ccc2cc3c(nc2c1)N(Cc1ccco1)CC3	8	1	-3	4	-56*
CN1CCN(Cc2cccc(Oc3ccccc3)c2)CC1	x	-20	-3	0	-27
CC(=O)c1ccc(-c2cnc3c(NC=O)cc(-c4ccc(C(=O)NC5CC5)cc4)cn23)cc1	-68*	-1	0	-2	74
O=S(=O)(c1ccc(Br)cc1Cl)N1CCN(CCO)CC1	0	-11	0	-1	-8
Cc1ccc(NC(=O)CN2CCN(C(=O)c3ccco3)CC2)cc1S(=O)(=O)N(C)C	1	51*	-20	-3	23
O=C(CN1C(=O)NC(Cc2c[nH]c3ccccc23)C1=O)Nc1c(F)cccc1F (configuration not stated)	x	x	-5	x	x
CCOC(=O)c1ccc(-n2c(=S)sc3c(=O)[nH]c(C)nc32)cc1	x	51*	-7	-6	42
COc1c(Br)cc(Br)cc1/C=N/NC(=O)c1ccncc1	12	-9	-9	-1	-80*
O=c1c(O)c(-c2ccccc2)oc2cc(O)cc(O)c12	u	-4	13	-1	-10
CCCCC/C=C/C1=CC(=O)C[C@H](c2ccc3c(c2)OCO3)C1	11	51*	3	-5	-1
SMILES	PI5P4Ka inh	D3 ag	LDHA block	PI4K2A inh	D3 antag
CCOC(=O)C1(CCOc2ccccc2)CCN(Cc2ccc(O)cc2)CC1	2	-24	0	-2	u
COC(=O)c1sc(NC(=O)CCN2CCc3ccccc32)c(C(=O)OC)c1C	x	x	9	x	x
Cn1nnnc1-c1cccc(NC(=O)Cc2ccc(Cl)cc2Cl)c1	x	x	5	x	x
O=c1[nH]ncc(N2CCN(Cc3ccccc3)CC2)c1Cl	13	-15	-3	-2	-71*
CCC(NC(=O)c1sccc1C)c1ccc(C)cc1 (configuration not stated)	x	x	1	x	x
Cn1c(=N)n(CC(=O)O)c2ccccc21	1	-4	-2	2	-62*
COCCn1c(NC(=S)NC(=O)C23CC4CC(CC(C4)C2)C3)cc(=O)[nH]c1=O	u	-5	-1	-3	-15
CCCCCCCCC(=O)c1c(OC)oc(C=O)cc1=O	-84*	2	-4	-11	-13
